# Shown is part of a subset that was picked to be rich in hits.
# Pf Dd2 growth – blocks in vitro growth of P. falciparum Dd2; P. falciparum Dd2 growth, SYBR Green, 72 h; 120,000 tested, 4.3% active; Potency, µM (highest dose often 28.9 µM), for the others: at the highest dose activity, negative = inhibition, most hits filed as inhibitors; active = well fitted inhibition curve with a large enough effect;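 also: plate controls were DMSO vehicle for no effect and reference drug for full effect; nearly all actives have a fitted effect of over 65% in size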
#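 Infected erythrocytes (Dd2, 0.3% parasitemia, 2.5% hematocrit final) are added to compound in RPMI-1640/Albumax II medium, grown 72 h at 37C in low oxygen, then lysed with saponin/Triton-X containing SYBR Green and read by fluorescence.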
# An asterisk follows results filed as active; i = inactive; [ ] = another dose, or the depositor's remark. Potency is read from the fitted curve at half-maximal effect.
SMILES,Pf Dd2 growth
CCOC(=O)c1ccc(NC(=O)N2Cc3[nH]cnc3C[C@H]2c2nc(-c3cccc([N+](=O)[O-])c3)no2)cc1,-13.6%
COc1ccc(OC)c2nc(-c3cccc(Cl)c3)c(CN3CC(O)C3)cc12,-8.8%
CN1Cc2c(cc(N3CCOCC3)nc2-c2cnn(C)c2)C1=O,0.7%[44.1 µM]
O=C(c1ccc(Cl)cc1)N1CCC(n2cc[nH]c2=O)CC1,1.3%
COc1ccc(C(=O)N[C@@H]2CCC[C@@H]2C(=O)N2CCN(c3ccccc3F)CC2)cc1,10µM*
CCOc1ccc2ccccc2c1C(C(=O)O)N1CCN(CC2CC2)CC1 (centres undefined),-0.2%
O=C(c1ccc(Cl)cc1)N1CC2(CCCN(Cc3ccccn3)C2)Cc2ccccc21 (centres undefined),-29.1%
CCS(=O)(=O)N1CCC(Cc2ncc(C)n2Cc2ccccc2)C1 (centres undefined),11.2µM*
CC(C)(C)OC(=O)N1CCC(c2c(C(=O)NCc3ccc(F)cc3)cnn2-c2ccc(F)cc2)CC1,-11.5%
Cn1cnc(S(=O)(=O)N2CCC3(CC2)CC(CC(=O)N2CCCC2)CCO3)c1 (centres undefined),20.6%
O=C1Nc2ccccc2CC12CCCN(CC1CCCCC1)C2 (centres undefined),-20.6%
CC(C)NC(=O)N1CNC(=O)C12CCN(C(=O)CN)CC2,1.4%
CN(Cc1ccccc1CN1CCCC1)C(=O)C1CC2(CCNCC2)CN1C (centres undefined),-13.5%
OCCn1nc(-c2ccncc2)nc1CC12CC3CC(CC(O)(C3)C1)C2,2.1%
CCNC(=O)[C@@H]1C[C@H](n2cc(C(C)(C)NC(=O)c3ccccc3C)nn2)CN1,-9.0%
CCn1c(C2CCCN(C(=O)Nc3ccc4c(c3)OCCO4)C2)nn(C)c1=O (centres undefined),-20.6%
Cc1ccsc1CN1CCc2c(sc3ncnc(N(C)C)c23)C1,5.01µM*
CCN1CCN(CCCNC(=O)Cn2c(-c3cccs3)cc3ccccc32)CC1,-16.5%
CCc1cccc(C)c1Nc1c(-c2cccc(O)c2)nc2cnccn12,8.91µM*
CN(CCc1nc2ccccc2[nH]1)C(=O)C1COc2ccccc2C1 (centres undefined),-19.0%
COc1ccc(-n2nc(C(=O)Nc3ccc(Br)cc3C)c3c4ccccc4n(C)c3c2=O)cc1,44.2%
CCN(C(=O)CSc1nc(-c2ccc(C(C)C)cc2)no1)c1ccccc1,1.12µM*
COc1cccc(NC(=O)Cn2cc(C(=O)c3ccc(F)cc3)c(=O)c3cc(OC)ccc32)c1,-8.2%
COC(=O)[C@@H]1Cc2ncn(Cc3ccccc3)c2CN1S(=O)(=O)Cc1ccccc1,11.2µM*
O=C1[C@@H]2C[C@@H](CN2Cc2ccc(C(F)(F)F)cc2)Oc2ccccc2N1Cc1cccnc1,i
SMILES,Pf Dd2 growth
CN1CC(=O)N(C2CCNCC2)Cc2c(NCCOc3ccccc3)ncnc21,-19.5%
CC(C)CCN1CCCC2(C1)C(=NC1CCCC1)NC(=O)N2c1cc(F)cc(F)c1 (centres undefined),10µM*
Cn1cc(C(=O)NCC2CN(C(=O)Cc3cccc(Oc4ccccc4)c3)CC23CN(c2ccccc2)C3)cn1 (centres undefined),-21.3%
Cn1cnc(S(=O)(=O)N2CCCC(C(=O)NCc3ccc(F)cc3)CCNC(=O)CC2)c1 (centres undefined),1.1%
O=C(c1ccco1)N1CCC2(CC1)CC(N(Cc1ccc(F)cc1)C1CC1)CCO2 (centres undefined),2.82µM*
COC(=O)CNC(=O)c1nc(-c2ccc(Cl)cc2Cl)c2ccccn12,21.3%
CC(=O)Nc1ccc(Nc2ncnc3c2c(-c2ccccc2)cn3-c2ccc(C)c(Cl)c2)cc1,7.08µM*
COc1ccccc1C(=O)N[C@@H]1CN(Cc2ccncc2)C[C@H]1CN(C)C,-20.6%
CC(=O)N1CCN(C2CCNCC2)C(=O)C1,i
O=C(CSC1=Nc2ccccc2C2=NC(CC(=O)NC3CCCCC3)C(=O)N12)Nc1ccc(F)cc1 (centres undefined),55.9%
CCN1CCN(Cc2c(O)ccc3c(=O)c(Oc4ccccc4Cl)c(C(F)(F)F)oc23)CC1,0.251µM*
COc1ccc(CN2CCCCC23Cc2ccccc2CNC3=O)cc1OC (centres undefined),-17.4%
COCc1nncn1C1CCN(S(=O)(=O)c2cccc(C)c2)CC1,4.9%
NCc1ccccc1-c1ccc(O)cc1,5.0%[44.1 µM]
Cc1cccc(-n2nc(-c3c(C)nc4scc(CC(=O)NC5CCCCC5)n4c3=O)cc2C)c1C,-6.4%
CN1CC2(CCN(C(=O)NCc3ccc(F)cc3)CC2)CC1C(=O)N1CCOCC1 (centres undefined),10.2%
Cc1noc(C)c1CC(=O)N1CCCC(c2nn(C)c(=O)n2C(C)C)C1 (centres undefined),-16.7%
CC(C)c1ccc(NC(=O)CSC2=Nc3ccccc3C3=NC(CCC(=O)NC4CCCCC4)C(=O)N23)cc1 (centres undefined),86.0%
COc1ccc(S(=O)(=O)N2C[C@@H](F)C[C@H]2C(=O)N2CCc3ccccc3C2)cc1,-5.9%
CCNC(=O)N[C@H]1C[C@@H](Cc2cc(-c3ccccc3)on2)C1(C)C,-15.9%[44.1 µM]
Cc1cc(NC(=O)CCCn2c(C)c3cnn(-c4ccccc4)c(=O)c3c2C)ccc1Br,11.2µM*
COc1cccc(C(=O)N2CCC(C(=O)N3CCc4nc[nH]c4C3)CC2)c1,3.7%
COc1ccc(C(=O)N2C[C@@H](Oc3cccnc3)C[C@H]2C(N)=O)cc1F,-1.1%
COc1ccc(Cl)cc1NC(=O)CCC1CCCN(S(=O)(=O)C2CC2)C1 (centres undefined),-27.5%
CN(C)S(=O)(=O)c1ccc2c(c1)N(CC(=O)N1CCC(C(N)=O)CC1)CCS2,28.4%
SMILES,Pf Dd2 growth
CS(=O)(=O)N1CCCN(S(=O)(=O)c2ccccc2)CCC(=O)NCC1,-18.9%
O=C(CC1N=C2c3ccccc3N=C(SCc3cccc(F)c3)N2C1=O)NCc1cccs1 (centres undefined),i
O=C(NCCc1cccs1)C1CCCN(c2cnn(Cc3ccccc3)c(=O)c2)C1 (centres undefined),-28.0%
O=C(NCc1cc(F)cc(F)c1)C1CCN(C(=O)N2CC3CC(C2)[C@H]2CCCC(=O)N2C3)CC1 (some centres undefined),1.7%
N#Cc1cccc(-c2ccnc(N[C@H]3CO[C@H]4[C@@H]3OC[C@H]4OC(=O)Nc3cccc4ccccc34)n2)c1,11.2µM*
COc1ccc([C@@H](NC(=O)CN2CCc3ccccc3C2)C2CC(O)C2)cn1 (some centres undefined),i
COc1ccc(CN(Cc2ccco2)c2cnc(S(C)(=O)=O)nc2C(=O)Nc2ccc(C)c(Cl)c2)cc1,10µM*
O=C(c1nc(-c2ccc(F)cc2)c2ccccn12)N1CCOCC1,13.3%[44.1 µM]
CN1CCC(O)(C(=O)N2C[C@@H](C(=O)O)[C@H](c3ccc(F)cc3)C2)CC1,-3.5%
CC(Oc1ccccc1)C(=O)N1CCCC(n2cc(-c3nc(C4CC4)no3)nn2)C1 (centres undefined),-7.8%
COc1ccc(-c2onc(C)c2C(=O)N(C)Cc2cc(OC)c(OC)c(OC)c2)cc1,10µM*
COc1ccc(CCC(=O)N2CC[C@H](CO)[C@H](NC(=O)C3CC3)C2)cc1,-1.0%
Cn1c(C(=O)N2CCCC(C(=O)N3CCN(c4ccccc4)CC3)C2)cc2sccc21 (centres undefined),-3.2%
CCOc1ccc(Nc2nc(Nc3ccc(OCC)cc3)nc(N3CCOCC3)n2)cc1,-14.9%
CC(=O)Nc1ccc(C2(C(=O)N3CCCCCC3)CCC2)cc1,-21.4%
COc1cccc(C(=O)N2CCc3nc(C)nc(-c4ccc(Cl)cc4)c3CC2)c1,i
O=C(Nc1ccc(-c2nnc3n2CCCC3)cc1)c1ccc2ccccc2n1,1µM*
CC(C)c1ccc(NC(=O)c2ccc3c(c2)CCN3S(=O)(=O)c2ccccc2)cc1,8.91µM*
Clc1cnccc1CN1CCNc2cnc(Oc3ccccc3)cc2C1,i
O=C(Nc1ccccc1)N1CCN(C2CCNCC2)C(=O)C1,-7.9%
CC1=C[C@@H](CNC(=O)Cn2cnnn2)[C@H](C(C)C)C[C@H]1Cc1nc2ccccc2[nH]1,i
COCCN[C@H]1[C@@H]2OC[C@@H](O2)[C@@H](NCc2ccccn2)[C@@H]1O,-6.3%[44.1 µM]

# Compound activity deposited in PubChem BioAssay by National Center for Advancing Translational Sciences (NCATS).
